Results: PubChem BioAssay AID1347044 (National Center for Advancing Translational Sciences (NCATS), 2019)
Out of some 1,400 compounds screened, about 1,100 (79%) were called active. About 20% were inconclusive and are not listed. The call rests on the fitted dose curve. So high a share suggests a set chosen from earlier hits. These entries were drawn from the full list.

Each molecule was assayed against Atrial natriuretic peptide receptor 1 (Homo sapiens) (UniProt P16066) (assay: Natriuretic polypeptide receptor (hNpr1) antagonism - Confirmation). Conditions: HEK293 hNpr1 cGMP GloSensor luminescence, ANP-stimulated.
Procedure: In order to identify small molecular compounds that inhibit the hNpr1 receptor we developed a high-throughput assay to measure inhibition of the guanylate cyclase activity of the receptor. cGMP production was measured using a circular permutated Firefly luciferase (FLuc) enzyme functionally linked to the cGMP binding domain of human phosphodiesterase 5 (GloSensor technology pGS-40F, (Fan, F. et al. 2008). The cGMP-sensor was expressed in human embryonic kidney 293 (HEK-293) cells and FLuc activity was measured after stimulation with hNrp agonist peptide. hNrp agonists activates the receptor's associated guanylyl cyclase (GC) domain producing cGMP which then binds to the GloSensor resulting in FLuc activation, the enzymatic activity of which can be measured as bioluminescence with addition of luciferin substrate. A cytotoxicity counter-screen using the HEK-hNpr1-cGMP-sensor cells was also performed on the follow-up compounds. F. Fan, B. F. Binkowski, B. L. Butler, P. F. Stecha, M. K. Lewis, K. V. Wood, Novel genetically encoded biosensors using firefly luciferase. ACS Chem Biol 3, 346-351 (2008).
PROTOCOL TABLES (as described by Inglese J, Shamu CE and Guy RK. 2007) SEQUENCE No. (e.g., 1, 2, 3, etc.); PARAMETER (e.g., Cells, Incubation, Reagent, etc.); VALUE and DESCRIPTION. GLOSENSOR PROTOCOL 1. Cells. Seed 1500 HEK293 cGMP-sensor cells expressing hNpr1 per well in 4uL into Greiner 1536-well white/solid bottom high base, tissue culture-treated plates. 2. Incubation. Incubate plated cells at 37C in 5% CO2, 95% RH overnight. 3. Reagent. Add 1uL per well GloSensor reagent from Promega (2% final concentration) or CO2 independent media vehicle control to respective columns of Greiner 1536-well plates. 4. Incubation. Incubate plated cells at room temperature for 2 h, protect from light. 5. Compounds. Library compounds and A-71915 control added at 23 nL per well, transferred by Pin Tool. 6. Incubation. Incubate plated cells for 30 min. at room temperature, protect from light. 7. Detector. GloSensor baseline pre-read luminescence measured using CCD-based camera (Viewlux). 8. Compound. Add 1uL of hNppA peptide to 0.1 nM final concentration to stimulate hNpr1 or CO2 independent media as vehicle control. 9. Incubation. Incubate treated cells at room temperature for 20 min., protect from light. 10. Detector. GloSensor post-hNppA luminescence measured using CCD-based camera (Viewlux). NOTES (numbers refer to Sequence numbers above) 1. HEK293 cells expressing hNpr1 and GIP/pGS-40F grown to 85-95% confluence (48-72 h) in T175 culture flasks (CO2 independent media supplemented with 10% FBS, 1% Pen/Strep antibiotics and 1 ug/mL puromycin). Trypsinize and harvest cells from T175 culture flasks and filter through 40 um cell strainer. Cells counted with Invitrogen Countess (30,000,000 - 50,000,000 cells/flask). Cells diluted to a final concentration of 375 cells/uL in CO2 independent media and a Millipore multidrop used to dispense 1500 cells per well (4uL/well) into 13 1536-well Greiner White/Solid bottom, high base tissue-culture treated (TC) plates and one Aurora 1536-well Black/Clear bottom, low base, TC plate (for visual inspection of cell health throughout the duration of the assay). 2. Cells incubated overnight at ambient temperature, 24 h. at 37C in 95% RH incubator protected from light, covered with metal lid with gas-exchange holes. 3. […]
Further: nearly all actives have a fitted effect of over 70% in size.
Potency means the concentration at half of the fitted maximal effect.

Atrial natriuretic peptide receptor 1 (Homo sapiens), sequence (P16066 whole entry, looked up, the tested form may be a part): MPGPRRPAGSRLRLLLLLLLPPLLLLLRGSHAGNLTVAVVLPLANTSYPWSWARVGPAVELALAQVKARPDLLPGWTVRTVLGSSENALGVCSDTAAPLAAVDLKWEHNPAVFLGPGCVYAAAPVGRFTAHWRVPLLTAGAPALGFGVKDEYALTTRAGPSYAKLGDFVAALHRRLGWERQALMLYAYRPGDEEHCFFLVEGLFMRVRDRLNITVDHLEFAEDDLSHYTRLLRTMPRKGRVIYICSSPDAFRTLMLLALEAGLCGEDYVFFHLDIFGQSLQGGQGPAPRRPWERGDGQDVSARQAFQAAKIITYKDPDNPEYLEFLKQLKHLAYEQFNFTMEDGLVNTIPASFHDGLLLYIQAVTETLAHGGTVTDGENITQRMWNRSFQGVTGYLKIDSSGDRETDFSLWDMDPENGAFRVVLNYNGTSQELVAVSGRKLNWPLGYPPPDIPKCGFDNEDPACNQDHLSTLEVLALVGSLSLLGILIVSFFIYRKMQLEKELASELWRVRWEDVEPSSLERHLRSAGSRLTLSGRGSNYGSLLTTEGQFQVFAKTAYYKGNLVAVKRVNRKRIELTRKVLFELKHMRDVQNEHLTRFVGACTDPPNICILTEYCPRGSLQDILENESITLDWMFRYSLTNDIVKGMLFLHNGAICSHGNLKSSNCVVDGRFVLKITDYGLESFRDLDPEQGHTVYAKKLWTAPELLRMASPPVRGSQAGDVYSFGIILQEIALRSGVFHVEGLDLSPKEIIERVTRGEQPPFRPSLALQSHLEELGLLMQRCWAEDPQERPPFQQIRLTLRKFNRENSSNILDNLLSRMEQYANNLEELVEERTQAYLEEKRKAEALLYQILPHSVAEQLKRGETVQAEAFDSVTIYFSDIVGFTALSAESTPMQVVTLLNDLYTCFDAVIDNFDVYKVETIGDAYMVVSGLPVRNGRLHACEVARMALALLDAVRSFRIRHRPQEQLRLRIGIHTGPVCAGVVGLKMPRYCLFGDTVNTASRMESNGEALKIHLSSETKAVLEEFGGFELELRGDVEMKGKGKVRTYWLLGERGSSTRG

Row | Structure (SMILES) | Potency
1 | COc1cc2c(cc1Oc1cccc(N(C)C)c1)NC(=O)C21CCN(Cc2ccccn2)CC1 | 21.7 µM (active)
2 | COc1cc2c(cc1OCc1ccncc1)NC(=O)C21CCN(c2ncc(F)cn2)CC1 | 39.6 µM (active)
3 | CCC(CC)c1cc([C@H]2CN3CC[C@H]2C[C@@H]3CNC(=O)NCc2ccccc2)nc(-c2ccncc2)n1 | 19.3 µM (active)
4 | COc1cc2c(cc1Oc1cccc(N(C)C)c1)NC(=O)C21CCN(c2cnccn2)CC1 | 21.7 µM (active)
5 | COc1cc2c(cc1Oc1cccc(N(C)C)c1)NC(=O)C21CCN(CCC(C)C)CC1 | 35.3 µM (active)
